This passage reports Potency and outcome results from PubChem BioAssay (NCATS).

Values joined by “and” are separate entries in the source; they are usually repeats but may differ in a detail not shown here. Equal values may be shown once. Inconclusive results are not listed. Active and inactive are the calls of the source. Unless noted, calls follow the shape of the dose curve; as a rule, active = well fitted curve in the direction sought with a large enough effect; inconclusive = small, poorly fitted or top-dose-only effect, or another doubt; inactive = no such curve, though single readings can be large; an effect the other way counts as inactive or inconclusive.

A short description of test [1]: qHTS to identify inhibitors of the type 1 interferon - major histocompatibility complex class I in skeletal muscle: primary screen against the NCATS Pharmaceutical Collection (AID 1347407).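 Also: luminescence of HiBiT knocked into endogenous HLA-B as interferon-induced MHC class I level.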 Also: potency is read from the fitted curve at half-maximal effect. In outline: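 Immortalized human myoblasts (C25cl48) with HiBiT knocked into endogenous HLA-B*08:01 were stimulated with 4.0 ng/ml IFN-beta and treated with compounds ([…] top 46 uM) for 24 hrs at 37 C. HiBiT lytic luminescence read.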

Test [2] deals with Protein phosphatase 1D (Homo sapiens) (UniProt O15297). Kind of test: Rhodamine-PBP qHTS Assay for Modulators of WT P53-Induced Phosphatase 1 (WIP1) (AID 1347425). In outline: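 WIP1 (5 nM final) was preincubated with compound for 1 hour at room temperature. It then dephosphorylated 10 uM VEPPL-pS-QETFS peptide in Tris-HCl pH 7.5 with 30 mM MgCl2. Released Pi was detected by 10 uM Rh-PBP fluorescence (ex 525/em 598 nm) read at 1-min intervals for 11 min, as delta f1 - f0.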
Sequence of Protein phosphatase 1D (Homo sapiens) (O15297 whole entry, looked up): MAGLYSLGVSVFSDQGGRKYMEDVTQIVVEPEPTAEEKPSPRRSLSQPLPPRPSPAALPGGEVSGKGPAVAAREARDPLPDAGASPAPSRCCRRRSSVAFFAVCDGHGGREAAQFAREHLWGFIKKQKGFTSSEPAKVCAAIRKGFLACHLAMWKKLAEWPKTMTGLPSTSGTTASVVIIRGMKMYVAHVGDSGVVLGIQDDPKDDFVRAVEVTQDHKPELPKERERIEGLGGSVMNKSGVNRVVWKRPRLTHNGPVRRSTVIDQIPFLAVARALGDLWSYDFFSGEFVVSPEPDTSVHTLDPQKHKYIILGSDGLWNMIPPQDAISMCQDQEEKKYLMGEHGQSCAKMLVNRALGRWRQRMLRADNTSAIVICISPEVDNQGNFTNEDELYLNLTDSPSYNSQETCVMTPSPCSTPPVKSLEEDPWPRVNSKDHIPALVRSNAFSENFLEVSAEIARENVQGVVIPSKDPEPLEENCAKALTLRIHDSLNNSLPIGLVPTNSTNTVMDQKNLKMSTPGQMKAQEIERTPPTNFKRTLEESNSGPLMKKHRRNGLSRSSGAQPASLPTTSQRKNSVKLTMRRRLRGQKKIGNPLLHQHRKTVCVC
(Quantitative high-throughput screening tests each substance at several concentrations.)

Test [3] can be described thus: Primary qHTS for inhibitors of SARS-S pseudo-typed particle cell entry (AID 1479145; calls by dose curve; also: nearly all actives have a fitted effect of over 45% in size; also: potency is read from the fitted curve at half-maximal effect).
Test [4] in a line: Primary qHTS for Huh7 cytotoxicity: counterscreen for inhibitors of MERS-S pseudotyped particle cell entry (AID 1479147; calls by dose curve; also: potency is read from the fitted curve at half-maximal effect).
A short description of test [5]: Primary qHTS for inhibitors of MERS-S pseudo-typed particle cell entry (AID 1479149; calls by dose curve; also: nearly all actives have a fitted effect of over 60% in size; also: potency is read from the fitted curve at half-maximal effect).
Test [6] in a line: Primary qHTS for Vero E6 cytotoxicity: counterscreen for inhibitors of SARS-S pseudo-typed particle cell entry (AID 1479150; calls by dose curve).
Test [7] is described as follows: Primary qHTS for inhibitors of La Crosse Virus (LACV) - induced cell death in SH-SY5Y cells (AID 1508616).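 Also: top concentration of the series differs between compounds; higher means more rescue of cells from virus-induced death.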 In outline:
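Rescue of virus-induced death was read as ATPLite luminescence after 6 days at 37C, scaled between DMSO wells with LACV and without virus. Cells were SH-SY5Y, 6000/well, infected at 0.01 MOI after compound addition.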

Test [8] addresses Protein phosphatase 1D (Homo sapiens) (UniProt O15297). The experiment in a line: RapidFire Mass Spectrometry qHTS Assay for Modulators of WT P53-Induced Phosphatase 1 (WIP1) (AID 1347424).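 Also: amount of dephosphorylated VEPPL-S-QETFS peptide product formed by WIP1.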 Also: potency is read from the fitted curve at half-maximal effect. In outline: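 RapidFire mass spectrometry measured dephosphorylated peptide after 5 min room-temperature reaction of 2 uM VEPPL-pS-QETFS with 10 nM WIP1 (50 mM Tris-HCl pH 7.5, 30 mM MgCl2, 0.1 mM EGTA, BSA), following 1 hr compound preincubation; 1 uM isotope-labelled product standard.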

Test [9] addresses Calcium and integrin-binding protein 1 (Homo sapiens) (UniProt Q99828). Kind of test: Confirmatory qHTS for Identification of Calcium Integrin Binding Protein 1 (CIB1) Competitor (AID 1508617). Also: nearly all actives have a fitted effect of over 65% in size. In outline:
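FP competition: CIB1-GST (1 uM final) in 5 mM HEPES pH 7.4, 125 mM NaCl, 5 mM CaCl2, 0.01% Tween20 preincubated 15 min RT with compounds (up to 114 uM), then FITC-alphaIIb peptide (100 nM), 15 min RT; Ex 480/Em 540.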

Test [10] has the same target. The experiment in a line: Primary qHTS for Identification of Calcium Integrin Binding Protein 1 (CIB1) Competitor (AID 1508620).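 Also: GST tagged CIB1 binding a fluorescein labelled alphaIIb integrin peptide tracer; top concentration of the series differs between compounds.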 The method in brief: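 CIB1-GST (1 uM final) and compound incubated 15 min at room temperature before adding FITC-alphaIIb peptide tracer (100 nM final). Competition for binding read by fluorescence polarization (ex 480, em 540) after another 15 min at room temperature.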

Test [11] in a line: Counterscreen qHTS for small molecule stabilizers of the endoplasmic reticulum resident proteome: GLuc-NoTag assay (AID 1508627). Also: potency is read from the fitted curve at half-maximal effect. The method in brief: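 Counterscreen line: SH-SY5Y-GLuc-NoTag cells, treated with compound 19 hr before a 4 hr, 100 nM thapsigargin calcium depletion. Secreted Gaussia luciferase in the medium was measured by luminescence after coelenterazine was added (0.07x final), with cells unlysed.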
(A counterscreen serves to expose hits that act by an unwanted route or on another target.)

Test [12] can be described thus: Confirmatory qHTS for small molecule stabilizers of the endoplasmic reticulum resident proteome: Secreted ER Calcium Modulated Protein (SERCaMP) assay (AID 1508628). Also: potency is read from the fitted curve at half-maximal effect; nearly all actives have a fitted effect of over 40% in size. In outline:
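Reporter secretion upon ER calcium depletion (100 nM thapsigargin, 4 h, 37C) is measured as medium luminescence with coelenterazine, after 16 h compound pretreatment of SH-SY5Y-GLuc-SERCaMP cells; primary at three concentrations up to 38.3 uM, follow-up at 11 (up to 76.6 uM).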

Sequence of Calcium and integrin-binding protein 1 (Homo sapiens) (Q99828 whole entry, looked up): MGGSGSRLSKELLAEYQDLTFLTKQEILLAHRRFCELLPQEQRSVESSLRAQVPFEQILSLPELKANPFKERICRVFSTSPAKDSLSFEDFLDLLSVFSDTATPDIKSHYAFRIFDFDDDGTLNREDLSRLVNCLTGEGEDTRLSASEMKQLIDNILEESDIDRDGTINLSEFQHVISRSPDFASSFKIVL

Consider `Oc1ccc([C@H]2CNCc3c2ccc(O)c3O)cc1O`, for which the Potency result in test [1], in test [3], in [4], in test [5] and in test [6] was “inactive” throughout. The molecule was called inactive in test [2] and in test [7].

For the molecule `Cc1ccc([N+](=O)[O-])[c]2c1[O][Hg]2`, the Potency in test [1] is 11.8 µM (active); in test [8] it was 3.98 µM (active); in test [3], 10 µM (active); in [4] it was 2.24 µM (active); in test [5], 2.82 µM (active). Also, in test [9], the Potency result was “inactive”.

As for `Cc1nnc2n1-c1sc(CCc3ccc(CC(C)C)cc3)cc1C(c1ccccc1Cl)=NC2C` (stereo not drawn), the Potency entry in test [1], in test [4], in [6] and in test [10] was “inactive” in each case. For the same molecule, the Potency in test [5] is 20 µM (active). Besides, the result in test [7] was inactive.

Consider `CC(C)=C[C@@H]1[C@@H](C(=O)OCc2coc(Cc3ccccc3)c2)C1(C)C`, for which the Potency entry in test [1], in test [8] and in [10] was “inactive” each time. Also, in test [2], the molecule was called inactive.

With `C[C@H](N)[C@H](O)c1ccc(O)c(O)c1`, the Potency in test [8] was 2 µM (active). Besides, the outcome in [2] and in test [7] was inactive. The Potency entry in [3], in [4], in test [5], in test [6] and in test [10] was “inactive” each time.

In the case of `O=C(N[C@H]1N=C(c2ccccc2F)c2cccc3c2N(CC3)C1=O)c1cc2ccccc2[nH]1`, the Potency entry in test [1], in [3], in test [4], in test [5], in [6] and in [10] was “inactive” in each case. For the same molecule, the molecule was called inactive in [2] and in test [7].

For the molecule `CC[n+]1c(-c2ccccc2)c2cc(N)ccc2c2ccc(N)cc21`, in test [1], the Potency result is “inactive”. The result in [7] was inactive. The Potency in [11] is 20 µM (active).

For `C[C@H](CN1CCOCC1)C(C(=O)N1CCCC1)(c1ccccc1)c1ccccc1`, the Potency entry in test [1], in [8] and in [10] was “inactive” in each case. Moreover, in [2], the result was inactive.

In the case of `CCCN(CCC)CCc1c[nH]c2ccccc12`, the Potency entry in test [1], in test [8] and in [10] was “inactive” throughout. In addition, in [2], the result was inactive.

In the case of `O=C(N[C@@H]1N=C(c2ccccc2F)c2cccc3c2N(CC3)C1=O)c1cc2ccccc2[nH]1`, the Potency result in [1] and in test [10] was “inactive” each time. Moreover, the molecule was called inactive in test [2] and in test [7].

Consider `C#C[C@]1(O)C=C[C@H]2[C@@H]3CCC4=CC(=O)CC[C@@H]4[C@H]3CC[C@@]21CC`, for which the Potency result in test [8], in test [4], in [5], in test [6] and in test [10] was “inactive” in each case. Also, the molecule was classed as inactive in test [2] and in test [7].

On to `CNC(=O)Oc1cccc2ccccc12`, for which the Potency result in test [8], in [3], in test [4], in test [5], in test [6] and in test [10] was “inactive” throughout. The result in [2] was inactive.

For the molecule `ClCCCN1CCN(c2cccc(Cl)c2)CC1`, the Potency entry in [1], in test [8] and in test [10] was “inactive” in each case. Further, the call in [2] was inactive.

Consider `CN(C)CCc1c[nH]c2ccccc12`, for which the Potency entry in [1], in [8] and in test [10] was “inactive” throughout. The molecule was called inactive in [2].

As for `O=C(O)CCCCCCNC1c2ccccc2CCc2ccccc21`, the Potency result in [1], in test [8] and in [10] was “inactive” in each case. Besides, in [2], the call was inactive.

Consider `CC(Cc1ccc2c(c1)OCO2)NO` (stereo not drawn), for which the Potency result in [1], in test [8] and in [10] was “inactive” each time. The outcome in test [2] was inactive.

In the case of `Nc1ccc(N)cc1`, the Potency entry in test [1], in test [8] and in [10] was “inactive” each time. Further, the result in [7] was inactive.

For `CC[C@H](O)C(C[C@H](C)N(C)C)(c1ccccc1)c1ccccc1`, the Potency result in test [1], in test [8] and in [10] was “inactive” in each case. In addition, the result in test [2] was inactive. Further, the Potency in [12] is 50.1 µM (active).

For `CCOC(=O)c1cncn1C(C)c1ccccc1` (stereo not drawn), the Potency result in test [8], in [3], in test [4], in [6] and in test [10] was “inactive” throughout. In addition, the outcome in [2] and in test [7] was inactive.

As to `CCN1CCCC1CNC(=O)C(O)(c1ccccc1)c1ccccc1` (stereo not drawn), the Potency entry in test [1], in [8] and in test [10] was “inactive” each time. Further, the result in test [2] was inactive.

Take `CC#C[C@]1(O)CC[C@H]2[C@@H]3C[C@H](C)C4=CC(=O)CC[C@]4(C)[C@H]3CC[C@@]21C`: the Potency result in test [8], in [4], in test [6] and in test [10] was “inactive” throughout. Moreover, the call in test [2] was inactive. Also, the Potency in test [3] is 20 µM (active).

For `C[C@]12Cc3nonc3C[C@@H]1CC[C@@H]1[C@@H]2CC[C@@]2(C)[C@H]1CC[C@]2(C)O`, the Potency result in test [8], in test [4], in [6] and in [10] was “inactive” in each case. Besides, the result in test [2] and in test [7] was inactive.

Turning to `CCOC(=O)NC(C)(C)Cc1ccc(Cl)cc1`, the Potency entry in test [1], in test [8] and in test [10] was “inactive” throughout. The molecule was called inactive in test [2].

As for `CN1C(=O)[C@@H](NC(=O)c2cc3ccccc3[nH]2)N=C(c2ccccc2)c2ccccc21`, the Potency entry in test [1] and in [10] was “inactive” in each case. Also, the outcome in test [2] was inactive.

`COc1ccc2c(C(=O)c3ccc(Cl)cc3)c(C)n(CC(=O)O)c2c1`: the Potency result in [1] and in [10] was “inactive” each time. Also, the molecule was classed as inactive in [2] and in [7].

In the case of `O=C1NCN(c2ccccc2)C12CCN(CCCOc1ccc(F)cc1)CC2`, the Potency entry in test [1], in [8] and in [10] was “inactive” each time. In test [2], the result was inactive. The Potency in test [11] is 8.91 µM (active); in test [12], 2.51 µM (active) and 3.16 µM (active).

As to `CN1CCc2cc(Cl)c(O)cc2[C@H]2c3ccccc3CC[C@@H]21`, the Potency entry in [1], in test [8] and in test [10] was “inactive” throughout. In addition, in test [2], the outcome was inactive.

In the case of `c1ccc2nc(N3CCNCC3)ccc2c1`, the Potency result in test [1] and in test [10] was “inactive” each time. Also, the molecule was classed as inactive in test [2].

Take `CCc1ccc(C2CCNCC2)cc1`: the Potency entry in test [1], in test [8] and in test [10] was “inactive” each time. For the same molecule, the call in [2] was inactive.

For `CC(C)(C)OC(=O)c1ncn2c1[C@@H]1CCCN1C(=O)c1c(Br)cccc1-2`, the Potency result in test [1], in test [8] and in test [10] was “inactive” in each case. In test [2], the outcome was inactive.
